Common to all, as to assay: universal protein binding microarray (PBM); transcription factors of Arabidopsis thaliana; high values mean tight binding
For one assay, the target named is T1, GST-ANAC092(1-176) (Arabidopsis thaliana, UniProt Q9FKA0 1-176).
T1 sequence: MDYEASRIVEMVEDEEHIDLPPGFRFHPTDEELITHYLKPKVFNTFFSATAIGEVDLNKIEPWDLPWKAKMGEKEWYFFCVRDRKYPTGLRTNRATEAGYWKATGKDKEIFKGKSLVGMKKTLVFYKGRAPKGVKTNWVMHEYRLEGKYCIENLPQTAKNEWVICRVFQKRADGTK
To be noted: protein: recombinant; tags: GST; chain copies: 2; dsDNA, one strand shown. An outline of the steps:
(§1)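 Binding is expressed as the normalised enrichment score (E-score). Proteins carrying a GST tag, whether NAC-domain, full-length or DNA-binding-domain forms, were induced in cells, and zinc acetate was added for zinc-finger proteins. After purification on glutathione–Sepharose 4B and quantification by A280 or anti-GST western blot, each was applied in duplicate at 200 to 500 nM final to custom all-10-mer Agilent 4 × 180K arrays made double-stranded by primer extension. Gapped and ungapped 8-mers were scored.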

In a further assay the target is T2, GST-ANAC019 NAC domain (Arabidopsis thaliana, UniProt Q9C932 14-162).
T2 sequence: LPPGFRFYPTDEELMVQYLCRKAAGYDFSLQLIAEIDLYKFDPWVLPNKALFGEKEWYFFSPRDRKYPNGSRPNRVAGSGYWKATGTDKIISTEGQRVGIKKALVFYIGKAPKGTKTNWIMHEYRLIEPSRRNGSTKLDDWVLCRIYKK
To be noted: protein: recombinant; tags: GST; chain copies: 2; dsDNA, one strand shown. In short, it runs like this:
as §1

The next assay deals with T3, GST-ANAC055(1-171) (Arabidopsis thaliana, UniProt Q9LDY8 1-171).
T3 sequence: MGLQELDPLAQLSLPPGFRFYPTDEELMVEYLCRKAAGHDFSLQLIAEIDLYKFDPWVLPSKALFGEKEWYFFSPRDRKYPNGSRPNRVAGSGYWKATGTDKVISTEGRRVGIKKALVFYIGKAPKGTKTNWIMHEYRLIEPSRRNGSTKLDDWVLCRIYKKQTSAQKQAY
To be noted: protein: recombinant; tags: GST; chain copies: 2; dsDNA, one strand shown. In short, it runs like this:
as §1

A further assay deals with T4, GST-NTL8 NAC domain (Arabidopsis thaliana, UniProt Q9XIN7 14-156).
T4 sequence: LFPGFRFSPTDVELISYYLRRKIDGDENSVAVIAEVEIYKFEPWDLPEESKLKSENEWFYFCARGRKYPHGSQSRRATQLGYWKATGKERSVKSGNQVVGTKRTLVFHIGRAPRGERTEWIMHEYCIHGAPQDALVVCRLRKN
To be noted: protein: recombinant; tags: GST; chain copies: 2; dsDNA, one strand shown. An outline of the steps: as §1

In the next assay the target is T5, GST-VND7 NAC domain (Arabidopsis thaliana, UniProt Q9C8W9 9-158).
T5 sequence: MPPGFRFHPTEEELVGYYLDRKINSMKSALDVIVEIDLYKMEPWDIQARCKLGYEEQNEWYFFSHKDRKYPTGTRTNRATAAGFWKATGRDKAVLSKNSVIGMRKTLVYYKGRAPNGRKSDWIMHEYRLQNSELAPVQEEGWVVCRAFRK
To be noted: protein: recombinant; tags: GST; chain copies: 2; dsDNA, one strand shown. In short, it runs like this:
as §1

The next assay deals with GST-WRKY1(266-371) (Arabidopsis thaliana, UniProt Q9SI37 266-371). The note with it: protein: recombinant; tags: GST; dsDNA, one strand shown. An outline of the steps: as §1
GST-WRKY1(266-371), sequence (Q9SI37 266-371): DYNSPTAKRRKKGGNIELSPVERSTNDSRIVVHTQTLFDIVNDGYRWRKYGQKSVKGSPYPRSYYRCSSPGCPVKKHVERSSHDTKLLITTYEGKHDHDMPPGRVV
Assay [1] addresses T6, GST-ANAC092(1-285) full length (Arabidopsis thaliana, UniProt Q9FKA0 1-285).
T6 sequence: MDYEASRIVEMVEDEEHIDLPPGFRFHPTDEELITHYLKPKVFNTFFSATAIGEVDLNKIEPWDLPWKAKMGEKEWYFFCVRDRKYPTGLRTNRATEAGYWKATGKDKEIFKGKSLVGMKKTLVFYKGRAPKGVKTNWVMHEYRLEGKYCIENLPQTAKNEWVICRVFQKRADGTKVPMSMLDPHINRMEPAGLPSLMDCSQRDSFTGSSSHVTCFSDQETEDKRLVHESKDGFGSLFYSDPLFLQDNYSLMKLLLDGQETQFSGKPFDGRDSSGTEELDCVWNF
To be noted: protein: recombinant; tags: GST; chain copies: 2; dsDNA, one strand shown. An outline of the steps: as §1

A further assay addresses T7, GST-NAP(1-166) (Arabidopsis thaliana, UniProt O49255 1-166).
T7 sequence: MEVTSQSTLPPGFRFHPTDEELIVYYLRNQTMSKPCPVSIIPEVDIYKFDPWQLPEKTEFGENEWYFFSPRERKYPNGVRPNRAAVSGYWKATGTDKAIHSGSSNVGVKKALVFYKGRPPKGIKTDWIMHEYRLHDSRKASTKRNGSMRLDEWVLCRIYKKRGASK
To be noted: protein: recombinant; tags: GST; chain copies: 2; dsDNA, one strand shown. An outline of the steps:
as §1

Another assay addresses T8, GST-NST2(1-184) (Arabidopsis thaliana, UniProt Q9M274 1-184).
T8 sequence: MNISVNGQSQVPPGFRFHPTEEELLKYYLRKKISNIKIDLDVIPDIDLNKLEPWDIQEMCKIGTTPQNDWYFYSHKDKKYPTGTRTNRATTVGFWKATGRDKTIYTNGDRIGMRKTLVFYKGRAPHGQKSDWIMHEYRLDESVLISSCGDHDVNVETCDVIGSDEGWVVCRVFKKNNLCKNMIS
To be noted: protein: recombinant; tags: GST; chain copies: 2; dsDNA, one strand shown. In short, it runs like this:
as §1

Another assay deals with T9, GST-VND3 NAC domain (Arabidopsis thaliana, UniProt Q9FH59 12-162).
T9 sequence: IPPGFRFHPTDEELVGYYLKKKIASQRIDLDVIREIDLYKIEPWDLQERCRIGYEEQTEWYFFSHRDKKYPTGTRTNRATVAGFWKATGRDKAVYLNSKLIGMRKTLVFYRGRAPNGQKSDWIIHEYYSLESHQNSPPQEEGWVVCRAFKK
To be noted: protein: recombinant; tags: GST; chain copies: 2; dsDNA, one strand shown. In short, it runs like this:
as §1

For another assay, the target named is T10, GST-ATAF1 NAC domain (Arabidopsis thaliana, UniProt Q39013 7-158).
T10 sequence: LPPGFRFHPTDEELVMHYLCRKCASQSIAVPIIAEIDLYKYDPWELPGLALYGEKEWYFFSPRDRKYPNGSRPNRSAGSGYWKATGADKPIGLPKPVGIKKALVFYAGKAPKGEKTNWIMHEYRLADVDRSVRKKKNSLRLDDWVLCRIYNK
To be noted: protein: recombinant; tags: GST; chain copies: 2; dsDNA, one strand shown. In short, it runs like this:
as §1

In the next assay the target is GST-NTL6(1-168) (Arabidopsis thaliana, UniProt Q9SCK6 1-168). To be noted: protein: recombinant; tags: GST; chain copies: 2; dsDNA, one strand shown. In short, it runs like this: as §1
GST-NTL6(1-168), sequence (Q9SCK6 1-168): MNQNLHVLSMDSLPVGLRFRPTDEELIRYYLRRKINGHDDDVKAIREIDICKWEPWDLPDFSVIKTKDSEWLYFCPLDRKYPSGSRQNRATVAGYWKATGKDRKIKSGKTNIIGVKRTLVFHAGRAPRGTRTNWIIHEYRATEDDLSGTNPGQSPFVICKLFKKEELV

With GACCGGAA, the binding signal with GST-ANAC092(1-176) came out at 0.0538 E-score; in the assay with GST-ANAC019 NAC domain, 0.213 E-score; with GST-ANAC055(1-171) it was 0.0745 E-score; in the assay with GST-NTL8 NAC domain it was 0.0847 E-score; with GST-VND7 NAC domain it was 0.0568 E-score; in the assay with GST-WRKY1(266-371), 0.404 E-score.
Take AGTCAACG: the binding signal in the assay with GST-ANAC019 NAC domain amounted to 0.0747 E-score; in assay [1], 0.0699 E-score; in the assay with GST-NAP(1-166) it was 0.0565 E-score; with GST-NST2(1-184), 0.114 E-score; with GST-VND3 NAC domain, 0.115 E-score; with GST-WRKY1(266-371) it was 0.494 E-score.
AATTGACC: the binding signal was determined as 0.0684 E-score with GST-ANAC055(1-171); 0.176 E-score with GST-ATAF1 NAC domain; 0.0795 E-score in the assay with GST-NST2(1-184); 0.0822 E-score in the assay with GST-NTL8 NAC domain; 0.115 E-score with GST-VND3 NAC domain; 0.47 E-score with GST-WRKY1(266-371).
On to GGTCATAC, for which the binding signal with GST-NAP(1-166) was 0.108 E-score; with GST-VND3 NAC domain it was 0.115 E-score; with GST-WRKY1(266-371) it was 0.421 E-score.
AGGGTAAT: the binding signal in the assay with GST-ANAC092(1-176) worked out at 0.113 E-score; with GST-NTL6(1-168), 0.143 E-score; in the assay with GST-ANAC019 NAC domain, 0.116 E-score; in the assay with GST-ANAC055(1-171) it was 0.17 E-score; in the assay with GST-ATAF1 NAC domain, 0.114 E-score; in assay [1] it was 0.108 E-score. The binding signal with GST-NST2(1-184) was 0.0716 E-score; with GST-NTL8 NAC domain it was 0.441 E-score; with GST-VND3 NAC domain, 0.121 E-score.
With TTAGTCAA, the binding signal came to 0.12 E-score with GST-ANAC019 NAC domain; 0.107 E-score with GST-ATAF1 NAC domain; 0.0778 E-score in assay [1]; 0.11 E-score with GST-VND3 NAC domain; 0.481 E-score with GST-WRKY1(266-371).
For AGGTCAGC, the binding signal with GST-VND7 NAC domain amounted to 0.078 E-score; with GST-WRKY1(266-371), 0.451 E-score.
Regarding CATTGACG, the binding signal in [1] amounted to 0.149 E-score; with GST-VND3 NAC domain it was 0.08 E-score; in the assay with GST-WRKY1(266-371), 0.411 E-score.
For the sequence ATTGACTG, the binding signal was determined as 0.071 E-score in the assay with GST-NTL6(1-168); 0.0846 E-score with GST-ATAF1 NAC domain; 0.0623 E-score with GST-NST2(1-184); 0.0613 E-score in the assay with GST-NTL8 NAC domain; 0.05 E-score with GST-VND7 NAC domain; 0.465 E-score with GST-WRKY1(266-371).
As for AGTCTGAC, the binding signal in the assay with GST-ANAC019 NAC domain was found to be 0.0699 E-score; in the assay with GST-ANAC055(1-171) it was 0.0555 E-score; with GST-NAP(1-166) it was 0.0965 E-score; in the assay with GST-VND7 NAC domain it was 0.0919 E-score; with GST-WRKY1(266-371), 0.422 E-score.
